Experimental findings from ChEMBL document CHEMBL3988442, “University of Dundee, Small-Polar-MMV Screening Library” (2021) are described below.

Each structure is given as a SMILES string. The campaign covered roughly 48,000 compounds. About 13,000 (27%) showed an effect of 50% or more. The list shows a part of the results.

This test has as its system Wolbachia pipientis. Nature of the test: Anti-Wolbachia Cell-Based Screen. The class given is functional. The arrangement: scale not given: in the data most compounds retested in dose-response had high values. To be noted: 5 µM.
For the molecule `CN(CCCc1nccn1C)C(=O)C1CCN(C(=O)C2CCC2)CC1`, the “Percent Effect” value is 9.591%. As for `CC(C(=O)O)N1CC2(CCC1=O)CCN(CCSc1ccccc1)CC2` (stereo not drawn), the “Percent Effect” value was -16.96%. Regarding `Brc1cc(CNCc2nnc3n2CCC3)cs1.Cl`, the “Percent Effect” value came to -5.919%. On to `COCc1cncc2c1CCN(C(=O)c1ccc(C#N)cc1)C2.O=C(O)C(F)(F)F`, for which the “Percent Effect” value was determined as 122.8%.

Take `Cc1cnn(CC2CCCN2C(=O)c2ccc3nnc(C)n3c2)c1` (stereo not drawn): the “Percent Effect” value is reported as -11.91%. For `Cc1ccc(CN2CCCC3(CCCN3S(C)(=O)=O)C2)s1.O=C(O)C(F)(F)F` (stereo not drawn) the value was 2.867%; for `Cc1cccc(C2CCCN(C(=O)c3ccncc3)C2)n1` (stereo not drawn), 137.8%. `CSCCC(C)NC(=O)c1cccc(-c2n[nH]c(C)n2)c1` (stereo not drawn): the “Percent Effect” value worked out at -6.222%.

As to `COCC1c2c(cnn2CC2CC2)CCN1Cc1ccc(OC)cc1` (stereo not drawn), the “Percent Effect” value came to -7.562%.

Turning to `N#Cc1ccc(OCC(O)CN2CCC(Cn3cccn3)CC2)cc1` (stereo not drawn), the “Percent Effect” value is on record as 137.4%. As for `CCc1csc(CNC2CCN(c3ccc(C)cc3)CC2)n1`, the “Percent Effect” value was -9.18%. With `Cn1c(=O)oc2ccc(NC(=O)N3CCc4ccccc4C3)cc21`, the “Percent Effect” value is 3.021%. On to `Cc1ccc(NC(=O)N2C[C@H]3CC[C@@H]2CN(Cc2cscn2)C3)cc1`, for which the “Percent Effect” value is 4.002%.

For the molecule `CC(C)C1CN(Cc2c[nH]cn2)CCCN1CC1CC1` (stereo not drawn), the “Percent Effect” value was found to be 17.94%. On to `N#CCCN(CC1CCOC1)S(=O)(=O)c1c(F)cccc1Cl` (stereo not drawn), for which the “Percent Effect” value is 4.348%. Regarding `CN(C)C(=O)NC1COC2(CCN(Cc3nccn3C)CC2)C1` (stereo not drawn), the “Percent Effect” value is recorded as 15.08%. For `CCN1CCOCC12CCN(C(=O)C1CCCC1)CC2.O=C(O)C(F)(F)F` the value was 72.95%; for `CC(C)NC(=O)N1CC[C@@H]2CN(S(C)(=O)=O)CCO[C@@H]2C1`, 112.1%.

In the case of `CCOCCCNC(=O)C1(C)CCC(=O)N1c1ccccc1F` (stereo not drawn), the “Percent Effect” value was determined as 110.1%. For `CCOCC1CN(C(=O)C2=CCCC2)Cc2cnn(C)c21` (stereo not drawn) the value was 94.04%; for `O=c1[nH]nc2c(S(=O)(=O)N3CCCC3)cccn12`, 132.4%. Consider `O=C(CC1CC1)N[C@@H]1CN(C(=O)c2ccoc2)C[C@@H]2CCCO[C@@H]21`, for which the “Percent Effect” value was 95.5%.

For `CCN1CCN(C2CCN(Cc3nnc(C4CC4)o3)CC2)C1=O`, the “Percent Effect” value was 80.84%. Turning to `CN(Cc1cccnc1)CC1CNCc2nccn2C1` (stereo not drawn), the “Percent Effect” value stood at -0.6774%.

Regarding `COc1ccccc1N1CCC(CNCc2c(C)nn(C)c2OC)C1` (stereo not drawn), the “Percent Effect” value was -29.19%. Regarding `Cc1ccc(C(=O)N2CCc3nc4c(C)csc4c(=O)n3CC2)cn1`, the “Percent Effect” value is recorded as 130.6%. On to `COc1nc2c(cc1C(=O)NCc1noc(-c3ccco3)n1)CCC2`, for which the “Percent Effect” value is -22.9%.

Regarding `CN1CCS(=O)(=O)[C@@H]2CCN(C(=O)CC(C)(C)C)CC[C@@H]21.O=C(O)C(F)(F)F`, the “Percent Effect” value was 96.97%. In the case of `COc1ccc2c(c1)C1(CCN(Cc3ccoc3)CC1)N(C)CC2`, the “Percent Effect” value is listed as -15.48%. With `CC(C)Cc1noc(CN2CCN(C(=O)c3ccccc3F)CC2)n1`, the “Percent Effect” value was determined as 100.3%.

`CC(=O)N1CCN(C(=O)CNc2c(C)cccc2OC(F)F)CC1`: the “Percent Effect” value came to -9.064%.

Take `COCC(=O)N1C[C@H]2CN(Cc3csc(C)n3)C(=O)[C@H]2C1.O=C(O)C(F)(F)F`: the “Percent Effect” value amounted to -18.32%.

Take `O=C(Cc1ccccc1F)N1CCC[C@@H]1Cn1c(=O)oc2ccccc21`: the “Percent Effect” value was found to be 111.4%. For `CC(C)c1ccc(O)c(C(=O)NCc2cc[nH]n2)c1`, the “Percent Effect” value is -15.09%. `CCOCc1nc2c(c(NC(CC)c3cccnc3)n1)CCNCC2` (stereo not drawn): the “Percent Effect” value is 11.04%. `CC(O)c1cn(C2CCN(C(=O)C3(C)CCN(C)CC3)CC2)nn1` (stereo not drawn): the “Percent Effect” value is listed as 3.786%. In the case of `O=C(NC1CCCC1)N1CCCCC1c1nc(C2CC2)no1` (stereo not drawn), the “Percent Effect” value is 105.7%. For `NC(=O)c1ccc(N2CCN(Cc3ccc(F)cc3Cl)CC2)nn1` the value was 4.526%.

`CCN1CCC2(CN(C(C)=O)CC23CCN(C(=O)N(C)C)CC3)C1=O` (stereo not drawn): the “Percent Effect” value is -7.709%. For `CNC(=O)CN1CCO[C@H]2CN(CC3CCOC3)C[C@H]21.O=C(O)C(F)(F)F.O=C(O)C(F)(F)F` (stereo partly drawn) the value was 19.99%. For `CCC(CC)CNC(=O)N(C)C(C)c1ccccn1` (stereo not drawn) the value was -0.07078%; for `COc1ccc2cc(C(=O)N3CC[C@H](CO)[C@H](O)C3)n(C)c2c1`, -6.471%; for `Cc1csc([C@H]2C[C@@H]3CCN(C(=O)c4cnccn4)C[C@H]3O2)n1`, 7.08%. On to `Cc1cccc(CN2CCCC3(CCN(CC(=O)N(C)C)C3=O)C2)n1.O=C(O)C(F)(F)F` (stereo not drawn), for which the “Percent Effect” value is -13.27%.

As for `O=C(CCN1CCCN(c2nccs2)CC1)Nc1ccccc1`, the “Percent Effect” value is 4.493%. Take `Cc1nn(C)c(Oc2ccc(Cl)cc2)c1CN1CC[C@H](CO)[C@@H](O)C1`: the “Percent Effect” value was determined as -1.259%. Regarding `CCn1cc(CN2CCC(C3CCN(C)CC3)CC2)cc1C#N`, the “Percent Effect” value is 8.542%.

In the case of `CC(C)NC(=O)NC(=O)C(C)N1CCN(C2CCN(C(C)C)CC2)CC1` (stereo not drawn), the “Percent Effect” value is recorded as -25.53%. `O=S(=O)(C1CC1)N1CCC2(COCc3cnc(N4CCOCC4)nc32)C1` (stereo not drawn): the “Percent Effect” value is listed as -0.8991%. In the case of `O=S1(=O)NCC2(CCN(Cc3ccncc3)CC2)Oc2ncccc21`, the “Percent Effect” value came to 130.7%. For `Cc1noc(CNc2ccccc2C(=O)N2CCCC(O)C2)n1` (stereo not drawn) the value was -16.45%; for `CN(C)C(=O)CN(C)C(=O)c1cnc(Cc2ccc(F)cc2)s1`, -0.8881%. Consider `CC(=O)c1ccc(CN2CC(Oc3ccccc3C)C2)cc1`, for which the “Percent Effect” value is 1.561%. For `CN1CCCN(C(=O)NCCNc2ncccc2C#N)CC1` the value was -11.99%; for `Cc1nnc(NCc2ccc(SC(F)F)cc2)o1`, -21.33%. For `COc1ccc(CC(=O)Nc2c(C)nc(N3CCOCC3)nc2C)cc1` the value was 11.03%. For `CCC(C)N(Cc1ccsc1)C(=O)c1ccc2[nH]nnc2c1` (stereo not drawn) the value was 109%. `O=C(NCC(O)c1cccc(F)c1)c1sccc1OC(F)F` (stereo not drawn): the “Percent Effect” value is 13.48%. With `CC(C)NC(=O)c1nc2c(s1)CCCN2C(C)C`, the “Percent Effect” value came out at 3.81%. For `O=C(NC1CCCCNC1=O)c1cc2ccccc2[nH]c1=O` (stereo not drawn) the value was 20.65%. For `O=C(CCc1nc(Cl)n[nH]1)N1C[C@@H](CN2CCCCCC2)[C@@H](CO)C1` the value was 5.284%; for `c1cc(CNCc2ccnc(N3CCCC3)c2)c2c(c1)OCO2`, -29.77%. Take `Cc1nc(O)cc(CCNC(=O)CN2CCCCCC2)n1`: the “Percent Effect” value was -0.8715%. With `COCCOCC(=O)Nc1ccc(C)cc1Cl`, the “Percent Effect” value came to 120.1%. For `C=C(C)COc1ccccc1C(=O)N(C)C(C)c1c(C)n[nH]c1C` (stereo not drawn), the “Percent Effect” value is recorded as -35.55%. For `CN(Cc1nc(COc2ccccc2)no1)CC1Cc2ccccc2O1` (stereo not drawn), the “Percent Effect” value is listed as -1.217%. On to `CC(C)(C)c1cc(CN2CCOC(CCc3ccccc3)C2)n[nH]1` (stereo not drawn), for which the “Percent Effect” value is recorded as 14.18%. For `c1cnn(CC2CCCN2c2ncnc3c2CCC3)c1` (stereo not drawn) the value was -39.95%; for `CS(=O)(=O)Cc1ccc(Cl)c(NCc2noc(C3CC3)n2)c1`, -7.665%; for `NC(=O)c1nc2c(s1)CCN(C(=O)Nc1ccccc1)CC2`, 118.3%. As for `Cn1ccnc1C(O)c1ccccc1N1CCN(Cc2cccs2)CC1` (stereo not drawn), the “Percent Effect” value turned out to be 123.9%.

Consider `Cn1nc(C#N)c2c1CN(C(=O)c1cccnc1)CCC2.O=C(O)C(F)(F)F`, for which the “Percent Effect” value was found to be 29.43%. With `Cc1occc1CNC(=O)C1(C)CCCN1C(=O)c1ccccc1` (stereo not drawn), the “Percent Effect” value is listed as -1.558%. In the case of `Cc1cc(CN(C)C(=O)CN2CCCCCC2=O)no1`, the “Percent Effect” value is 104.9%. Turning to `Cc1ccsc1[C@@H]1CCN(C(=O)c2ccc(-c3cc[nH]n3)cc2)C[C@H]1O`, the “Percent Effect” value is recorded as -2.8%. Take `O=C(COC1CCCCC1)N1CCCC(n2ccnc2)C1` (stereo not drawn): the “Percent Effect” value is recorded as 76.06%.

Turning to `CCN1CCN(C[C@@H]2CN(c3ncccc3F)C[C@@H]2CO)CC1`, the “Percent Effect” value was 10.53%. Consider `OC1(Cn2ccc3ncccc32)CCN(Cc2cc(F)cc(F)c2)CC1`, for which the “Percent Effect” value stood at 107.3%. `CC(O)CN1CC2(CCC1=O)CCN(Cc1cc(F)ccc1Cl)CC2` (stereo not drawn): the “Percent Effect” value is recorded as 0.5458%. Regarding `CCn1ncc2c1C(COC)CN(S(=O)(=O)N(C)C)C2.O=C(O)C(F)(F)F` (stereo not drawn), the “Percent Effect” value was -1.525%. On to `CC(C)(C)NC(=O)C1CSCN1S(=O)(=O)c1cccc(F)c1` (stereo not drawn), for which the “Percent Effect” value stood at 1.077%. For `CCc1cc(N2CCC(NCCSc3nnnn3C)CC2)nc(C)n1` the value was 4.673%; for `Cc1noc(NCc2ccc(F)cc2)n1`, 5.861%; for `O=C(c1cc[nH]n1)N1CCc2c(nc(N3CCCCC3)[nH]c2=O)C1`, 120.1%. For `CN(C1CCN(c2ccccn2)CC1)S(=O)(=O)c1ccccc1F`, the “Percent Effect” value is reported as -17.13%. On to `COc1ccc2nc(CNC(=O)c3cc(C(C)C)no3)[nH]c2c1`, for which the “Percent Effect” value is given as -7.08%. Take `Cc1noc(C(C)C)c1C(=O)NCCCN1CCNCC1.Cl`: the “Percent Effect” value turned out to be 114.5%. `O=C1CC[C@H]2CN(c3ncc(F)cn3)CC[C@H]2N1CCc1c[nH]cn1`: the “Percent Effect” value is -5.494%. In the case of `CCOc1ncccc1C(=O)N1CCCC1Cn1cc(C)cn1` (stereo not drawn), the “Percent Effect” value was determined as 90.55%. As for `O=S(=O)(Cc1ccccc1Cl)NCCCN1CCCC1`, the “Percent Effect” value is on record as -15.99%. In the case of `COCCNC(=O)Cn1c(-c2cccc(F)c2)nc(C)c(CCO)c1=O`, the “Percent Effect” value is listed as 196.7%. Take `COc1cccc(CNc2cc(C)nc(-c3ccncc3)n2)c1OC`: the “Percent Effect” value is given as -14.13%. Consider `Cc1occc1C(=O)NCC(=O)NCCOc1ccc2c(c1)CCC2`, for which the “Percent Effect” value is 29.83%. Take `CNC(=O)C(C)(C)N1CCC[C@H]1C(=O)NCCN1CCOCC1`: the “Percent Effect” value is listed as 8.557%.

Consider `O=C(CCc1cn[nH]c1)N1CCC(C2CCN(c3ncccn3)CC2)C1` (stereo not drawn), for which the “Percent Effect” value is -3.024%.

With `CN1CCN(C(=O)NC2CC2)Cc2cccnc21.O=C(O)C(F)(F)F`, the “Percent Effect” value was -1.72%.

Take `CN(C)S(=O)(=O)N1C[C@H](Oc2cccnc2)[C@H]2OCCC[C@H]21.O=C(O)C(F)(F)F`: the “Percent Effect” value is listed as 21.05%. Regarding `CCOc1ccc(CC(CNC(=O)c2ccco2)C(N)=O)cc1` (stereo not drawn), the “Percent Effect” value is reported as -3.482%.
